Drawing on PubChem BioAssay, this text covers composite z-score for ten molecules.

For the test, the system named is Human papillomavirus type 1a E7 protein (residues 1-88). In words: HPV1a E7 small-molecule binders, primary screen, biochemical, small-molecule microarray, residues 1-88, 635 nm (AID 1129). The note with it: small-molecule microarray binding, fluorescence 635 nm; higher = more signal.
In turn, `COC(=O)c1c2oc(c1C(=O)OC)C(=O)N(Cc1ccccc1)Cc1cn(nn1)C[C@H](Cc1ccccc1)NC(=O)N[C@H](CO)CC2` showed a composite z-score of 0.848.

`O=C1O[C@H](c2ccccc2)[C@H](c2ccccc2)N2[C@H]1[C@@H](C(=O)Nc1nc3ccccc3s1)[C@]1(C(=O)Nc3ccc(C#CC4(O)CCCCCC4)cc31)[C@H]2c1ccccc1OCCO` showed a composite z-score of 1.2.

In the case of `O=C1O[C@@H](c2ccccc2)[C@@H](c2ccccc2)N2[C@@H](c3ccccc3OCCO)[C@]3(C(=O)Nc4ccc(C#CCCO)cc43)[C@@H](C(=O)N3CCCCCCC3)[C@H]12`, the composite z-score turned out to be 1.3.

Consider `CC(C)N1CC=CC23O[C@@H]4C=CCOC(=O)[C@@H]4[C@H]2C(=O)N(CCCO)[C@@H]3C1=O` (stereo not given in full), for which the composite z-score came to 0.672.

With `COc1ccc([Si](C)(C)[C@@H]2[C@@H](CC(=O)N(CCO)Cc3ccccc3)O[C@]3(C(=O)N(Cc4cccc(N5CCOC5=O)c4)c4ccccc43)[C@H]2C)cc1`, the composite z-score was 1.13.

In the case of `COC(=O)[C@@]1(Cc2ccc(F)cc2)[C@H]2c3cc(C(=O)N4CCCC4)n(CCN4CNCC4=O)c3C[C@H]2CN1C(=O)c1ccccc1`, the composite z-score amounted to 1.24.

Take `C=C[C@@H](COC(C)=O)N(C(=O)OC(C)(C)C)S(=O)(=O)c1ccc(Br)cc1`: the composite z-score came to 0.966.

In turn, `CN(C)C(=O)[C@]1(CCS(=O)(=O)c2ccccc2)N=C(c2ccc(OCCCO)cc2)O[C@@H]1c1ccccc1N=[N+]=[N-]` yielded a composite z-score of 1.27.

Consider `O=C1NC(=O)C2C1C=CC(C(O)c1ccco1)N2Nc1ccccn1` (stereo not given), for which the composite z-score was -0.0286.

`C=CC[C@]1(C(=O)NCCN2CCOCC2)N=C(c2ccc(OCCCO)cc2)O[C@H]1c1ccccc1CN=[N+]=[N-]` gave a composite z-score of 1.18.
